# Results from the supplement of paper PMC12282887.
# ± gives the standard deviation of the averaged measurements.
# Assays:
# Test in all cases: promoter activity interaction Z-score (Lux/OD deviation from empty-vector control); higher = stronger promoter induction by the compound
# [1] = tested on: E. coli BW25113 acrABp lux reporter
# How it was run: (§1)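 At 37°C, E. coli BW25113 reporter cultures in 40 µl LB Lennox in 384-well plates were read for OD600 and luminescence every 30 min for 12 h. Windows were 0–8 h for wild type and 1–9 h for deletion strains, and wells under 10% of the median growth value were removed. The score is the Z-transformed residual of growth-normalised luminescence against a control fit.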
# [2] = tested on: E. coli BW25113 micFp lux reporter
# How it was run: as §1
# [3] = tested on: E. coli BW25113 ompFp lux reporter
# How it was run: as §1
# [4] = tested on: E. coli BW25113 robp lux reporter
# How it was run: as §1
# [5] = tested on: E. coli BW25113 soxSp lux reporter
# How it was run: as §1
# [6] = tested on: E. coli BW25113 tolCp lux reporter
# How it was run: as §1
# [7] = 21.6 µg/ml, genetic background: wild type
# [8] = 21.6 µg/ml, genetic background: ΔmarA
# [9] = 21.6 µg/ml, genetic background: Δrob
# [10] = 21.6 µg/ml, genetic background: ΔsoxS
# [11] = 43.2 µg/ml, genetic background: wild type
# [12] = 43.2 µg/ml, genetic background: ΔmarA
# [13] = 43.2 µg/ml, genetic background: Δrob
# [14] = 43.2 µg/ml, genetic background: ΔsoxS
# [15] = 86.4 µg/ml, genetic background: wild type
# [16] = 86.4 µg/ml, genetic background: ΔmarA
# [17] = 86.4 µg/ml, genetic background: Δrob
# [18] = 86.4 µg/ml, genetic background: ΔsoxS
# [19] = 172.7 µg/ml, genetic background: wild type
# [20] = 172.7 µg/ml, genetic background: ΔmarA
# [21] = 172.7 µg/ml, genetic background: Δrob
# [22] = 172.7 µg/ml, genetic background: ΔsoxS
compound,measurement,setting,value
COc1ccc2[nH]c([S+]([O-])Cc3ncc(C)c(OC)c3C)nc2c1 (stereo unspecified) [Omeprazole],promoter activity interaction Z-score,[1]; [7],-0.337 ± 0.014
same,promoter activity interaction Z-score,[1]; [8],0.346 ± 0.48
same,promoter activity interaction Z-score,[1]; [9],-0.0504 ± 0.066
same,promoter activity interaction Z-score,[1]; [10],-0.13 ± 0.54
same,promoter activity interaction Z-score,[1]; [11],-0.353 ± 0.082
same,promoter activity interaction Z-score,[1]; [12],-0.358 ± 0.072
same,promoter activity interaction Z-score,[1]; [13],-0.105 ± 0.12
same,promoter activity interaction Z-score,[1]; [14],-0.0181 ± 0.095
same,promoter activity interaction Z-score,[1]; [15],-0.362 ± 0.37
same,promoter activity interaction Z-score,[1]; [16],-0.395 ± 0.11
same,promoter activity interaction Z-score,[1]; [17],-0.192 ± 0.19
same,promoter activity interaction Z-score,[1]; [18],-0.303 ± 0.19
same,promoter activity interaction Z-score,[1]; [19],-0.479 ± 0.43
same,promoter activity interaction Z-score,[1]; [20],-0.193 ± 0.65
same,promoter activity interaction Z-score,[1]; [21],-0.199 ± 0.17
same,promoter activity interaction Z-score,[1]; [22],-0.532 ± 0.35
same,promoter activity interaction Z-score,[2]; [7],-0.467 ± 0.1
same,promoter activity interaction Z-score,[2]; [8],-0.0778 ± 0.095
same,promoter activity interaction Z-score,[2]; [9],-0.00843 ± 0.2
same,promoter activity interaction Z-score,[2]; [10],-0.201 ± 0.026
same,promoter activity interaction Z-score,[2]; [11],-0.228 ± 0.15
same,promoter activity interaction Z-score,[2]; [12],-0.00184 ± 0.029
same,promoter activity interaction Z-score,[2]; [13],0.0425 ± 0.23
same,promoter activity interaction Z-score,[2]; [14],-0.0104 ± 0.033
same,promoter activity interaction Z-score,[2]; [15],-0.311 ± 0.11
same,promoter activity interaction Z-score,[2]; [16],0.141 ± 0.0042
same,promoter activity interaction Z-score,[2]; [17],0.11 ± 0.088
same,promoter activity interaction Z-score,[2]; [18],0.0651 ± 0.15
same,promoter activity interaction Z-score,[2]; [19],-0.637 ± 0.076
same,promoter activity interaction Z-score,[2]; [20],0.0179 ± 0.059
same,promoter activity interaction Z-score,[2]; [21],-0.0934 ± 0.045
same,promoter activity interaction Z-score,[2]; [22],-0.467 ± 0.12
same,promoter activity interaction Z-score,[3]; [7],-0.482 ± 0.29
same,promoter activity interaction Z-score,[3]; [8],-0.539 ± 0.12
same,promoter activity interaction Z-score,[3]; [9],-0.476 ± 0.1
same,promoter activity interaction Z-score,[3]; [10],-0.299 ± 0.19
same,promoter activity interaction Z-score,[3]; [11],-0.42 ± 0.17
same,promoter activity interaction Z-score,[3]; [12],-0.516 ± 0.55
same,promoter activity interaction Z-score,[3]; [13],-0.244 ± 0.2
same,promoter activity interaction Z-score,[3]; [14],-0.555 ± 0.25
same,promoter activity interaction Z-score,[3]; [15],-1.02 ± 0.014
same,promoter activity interaction Z-score,[3]; [16],-0.56 ± 0.35
same,promoter activity interaction Z-score,[3]; [17],-0.352 ± 0.17
same,promoter activity interaction Z-score,[3]; [18],-0.773 ± 0.19
same,promoter activity interaction Z-score,[3]; [19],-0.996 ± 0.11
same,promoter activity interaction Z-score,[3]; [20],-0.786 ± 0.12
same,promoter activity interaction Z-score,[3]; [21],-1.14 ± 0.44
same,promoter activity interaction Z-score,[3]; [22],-1.41 ± 0.14
same,promoter activity interaction Z-score,[4]; [7],-0.44 ± 0.32
same,promoter activity interaction Z-score,[4]; [8],-0.171 ± 0.43
same,promoter activity interaction Z-score,[4]; [9],-0.295 ± 0.01
same,promoter activity interaction Z-score,[4]; [10],0.394 ± 0.34
same,promoter activity interaction Z-score,[4]; [11],0.141 ± 0.33
same,promoter activity interaction Z-score,[4]; [12],0.325 ± 0.23
same,promoter activity interaction Z-score,[4]; [13],-0.173 ± 0.37
same,promoter activity interaction Z-score,[4]; [14],0.145 ± 0.46
same,promoter activity interaction Z-score,[4]; [15],-0.722 ± 0.046
same,promoter activity interaction Z-score,[4]; [16],0.298 ± 0.23
same,promoter activity interaction Z-score,[4]; [17],-0.445 ± 0.32
same,promoter activity interaction Z-score,[4]; [18],-0.519 ± 0.64
same,promoter activity interaction Z-score,[4]; [19],-0.656 ± 0.28
same,promoter activity interaction Z-score,[4]; [20],-0.167 ± 0.31
same,promoter activity interaction Z-score,[4]; [21],-0.507 ± 0.035
same,promoter activity interaction Z-score,[4]; [22],-0.379 ± 0.46
same,promoter activity interaction Z-score,[5]; [7],-0.231 ± 0.11
same,promoter activity interaction Z-score,[5]; [8],-0.202 ± 0.05
same,promoter activity interaction Z-score,[5]; [9],-0.257 ± 0.062
same,promoter activity interaction Z-score,[5]; [10],-0.178 ± 0.32
same,promoter activity interaction Z-score,[5]; [11],-0.256 ± 0.0098
same,promoter activity interaction Z-score,[5]; [12],-0.206 ± 0.022
same,promoter activity interaction Z-score,[5]; [13],-0.175 ± 0.12
same,promoter activity interaction Z-score,[5]; [14],-0.281 ± 0.054
same,promoter activity interaction Z-score,[5]; [15],-0.301 ± 0.081
same,promoter activity interaction Z-score,[5]; [16],-0.305 ± 0.1
same,promoter activity interaction Z-score,[5]; [17],-0.0539 ± 0.1
same,promoter activity interaction Z-score,[5]; [18],-0.344 ± 0.12
same,promoter activity interaction Z-score,[5]; [19],-0.333 ± 0.024
same,promoter activity interaction Z-score,[5]; [20],-0.374 ± 0.013
same,promoter activity interaction Z-score,[5]; [21],-0.226 ± 0.14
same,promoter activity interaction Z-score,[5]; [22],-0.806 ± 0.14
same,promoter activity interaction Z-score,[6]; [7],-0.0562 ± 0.63
same,promoter activity interaction Z-score,[6]; [8],-0.81 ± 0.13
same,promoter activity interaction Z-score,[6]; [9],-0.978 ± 0.82
same,promoter activity interaction Z-score,[6]; [10],-0.661 ± 0.85
same,promoter activity interaction Z-score,[6]; [11],0.122 ± 0.9
same,promoter activity interaction Z-score,[6]; [12],-0.409 ± 0.93
same,promoter activity interaction Z-score,[6]; [13],-0.642 ± 0.94
same,promoter activity interaction Z-score,[6]; [14],0.332 ± 0.16
same,promoter activity interaction Z-score,[6]; [15],-0.33 ± 0.54
same,promoter activity interaction Z-score,[6]; [16],0.11 ± 0.23
same,promoter activity interaction Z-score,[6]; [17],0.71 ± 0.025
same,promoter activity interaction Z-score,[6]; [18],0.0744 ± 0.91
same,promoter activity interaction Z-score,[6]; [19],0.169 ± 0.58
same,promoter activity interaction Z-score,[6]; [20],-0.0827 ± 1.5
same,promoter activity interaction Z-score,[6]; [21],0.0999 ± 0.066
same,promoter activity interaction Z-score,[6]; [22],-0.969 ± 0.63
